Measured values from PubChem BioAssay (EPA / NIEHS).
Inconclusive results are not listed. Calls of active or inactive are those of the source. How the source made its calls, unless noted: active means hit-call score of the fitted dose curve at least 0.9, where 1 is the maximum; inactive means score below 0.9.

Legend:
[1] = ATG_TAL_CIS: Attagene CIS-FACTORIAL HepG2 Assay for human TAL Basal Promoter (AID 2282966); details: HepG2 Attagene cis-factorial TAL promoter reporter; actives raise or lower the signal;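 further: background control endpoint measuring basal TAL promoter reporter mRNA not a specific factor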
Procedure, shortened: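 Transiently transfected HepG2 (cis-regulated reporter units), 24 h treatment, mRNA read by fluorescent CE after RT-PCR; bidirectional fit, DMSO baseline.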

[2] = ATG_TGFb_CIS: Attagene CIS-FACTORIAL HepG2 Assay for human Transforming Growth Factor (TGF) (AID 2282967); details: HepG2 Attagene CIS TGFb reporter, mRNA transcription; actives raise or lower the signal
Procedure, shortened: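 Transient MRTU transfection of HepG2 (FuGene 6). Dose 24 h. TriZol RNA, oligo(dT) RT, PCR, 6-FAM primer extension, HpaI cut, CE. Bidirectional fit, DMSO = baseline.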

[3] = target: Estrogen receptor (Homo sapiens) (UniProt P03372); experiment: ATG_ERa_TRANS: Attagene TRANS-FACTORIAL HepG2 Assay for human Estrogen Receptor alpha (ERa) (AID 2282970; active means hit-call score of the fitted dose curve at least 0.9, where 1 is the maximum); details: HepG2 Attagene TRANS ERa GAL4 reporter, mRNA
Estrogen receptor (Homo sapiens), sequence (P03372 whole entry, looked up, the tested form may be a part): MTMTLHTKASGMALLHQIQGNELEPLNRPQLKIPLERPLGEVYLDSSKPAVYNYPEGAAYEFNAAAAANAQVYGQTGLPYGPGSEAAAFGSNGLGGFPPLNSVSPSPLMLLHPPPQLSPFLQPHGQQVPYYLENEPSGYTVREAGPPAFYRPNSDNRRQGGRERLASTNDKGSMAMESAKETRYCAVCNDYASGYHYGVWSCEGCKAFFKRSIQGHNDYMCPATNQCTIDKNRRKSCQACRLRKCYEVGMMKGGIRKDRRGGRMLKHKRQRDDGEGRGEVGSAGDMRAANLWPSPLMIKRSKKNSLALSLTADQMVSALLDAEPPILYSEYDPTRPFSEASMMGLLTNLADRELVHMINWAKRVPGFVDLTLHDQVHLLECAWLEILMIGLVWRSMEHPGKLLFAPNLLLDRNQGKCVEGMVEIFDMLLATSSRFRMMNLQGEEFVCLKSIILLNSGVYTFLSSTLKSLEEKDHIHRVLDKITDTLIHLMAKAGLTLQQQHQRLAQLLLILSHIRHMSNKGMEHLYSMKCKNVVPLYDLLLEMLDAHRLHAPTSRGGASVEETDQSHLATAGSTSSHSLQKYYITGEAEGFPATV
Procedure, shortened: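 One of 30 multiplexed endpoints from a HepG2 TRANS system, this one reports ERa-Gal4-driven reporter mRNA. Transcripts were quantified 24 hours post-dosing by fluorescent RT-PCR and capillary electrophoresis, with activity scored as induction over DMSO.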

[4] = target: X-box-binding protein 1 (Homo sapiens) (UniProt P17861); experiment: ATG_Xbp1_CIS: Attagene CIS-FACTORIAL HepG2 Assay for human X-box Binding Protein 1 (XBP1) (AID 2282972); details: HepG2 XBP1 cis-element reporter, Attagene multiplex; actives raise or lower the signal
X-box-binding protein 1 (Homo sapiens), sequence (P17861 whole entry, looked up): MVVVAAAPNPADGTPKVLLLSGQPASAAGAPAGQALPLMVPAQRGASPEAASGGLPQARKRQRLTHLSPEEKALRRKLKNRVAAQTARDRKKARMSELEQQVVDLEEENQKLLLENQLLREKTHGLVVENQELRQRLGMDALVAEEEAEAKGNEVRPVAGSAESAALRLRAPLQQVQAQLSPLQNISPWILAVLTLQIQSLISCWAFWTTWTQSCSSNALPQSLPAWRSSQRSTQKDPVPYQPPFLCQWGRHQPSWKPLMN
Procedure, shortened: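 Human hepatoma HepG2, cis-element reporter system, 24 h treatment; mRNA quantified by RT-PCR/CE fluorescence; fit relative to DMSO.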

[5] = ATG_M_19_TRANS: Attagene TRANS-FACTORIAL HepG2 Assay for M19 Transcription Factor (Internal Marker) (AID 2282974; active means hit-call score of the fitted dose curve at least 0.9, where 1 is the maximum); details: HepG2 Attagene TRANS-FACTORIAL M19 internal marker reporter
Procedure, shortened: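 After transfection of HepG2 with GAL4-UAS-driven reporter constructs, cells are dosed for 24 h. Total RNA is reverse-transcribed, reporter sequences PCR-amplified and labelled, then HpaI-digested and sized by capillary electrophoresis.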

[6] = ATG_GAL4_TRANS: Attagene TRANS-FACTORIAL HepG2 Assay for GAL4 (Internal Marker) (AID 2282976; active means hit-call score of the fitted dose curve at least 0.9, where 1 is the maximum); details: HepG2 Attagene TRANS GAL4 internal marker reporter
Procedure, shortened: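 HepG2 cells transiently transfected with multiplexed GAL4-UAS reporter constructs were dosed for 24 h. Reporter mRNA was measured by RT-PCR, 6-FAM primer extension, HpaI digestion and capillary electrophoresis, and gain of signal was fitted relative to DMSO.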

[7] = target: Estrogen-related receptor gamma (Homo sapiens) (UniProt P62508); experiment: ATG_ERRg_TRANS: Attagene TRANS-FACTORIAL HepG2 Assay for human Estrogen-Related Receptor gamma (ERRg) (AID 2282977; active means hit-call score of the fitted dose curve at least 0.9, where 1 is the maximum;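 further: hits increase reporter signal over DMSO so potencies reflect activators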); details: HepG2 Attagene TRANS reporter, ERRg transactivation
Estrogen-related receptor gamma (Homo sapiens), sequence (P62508 whole entry, looked up, the tested form may be a part): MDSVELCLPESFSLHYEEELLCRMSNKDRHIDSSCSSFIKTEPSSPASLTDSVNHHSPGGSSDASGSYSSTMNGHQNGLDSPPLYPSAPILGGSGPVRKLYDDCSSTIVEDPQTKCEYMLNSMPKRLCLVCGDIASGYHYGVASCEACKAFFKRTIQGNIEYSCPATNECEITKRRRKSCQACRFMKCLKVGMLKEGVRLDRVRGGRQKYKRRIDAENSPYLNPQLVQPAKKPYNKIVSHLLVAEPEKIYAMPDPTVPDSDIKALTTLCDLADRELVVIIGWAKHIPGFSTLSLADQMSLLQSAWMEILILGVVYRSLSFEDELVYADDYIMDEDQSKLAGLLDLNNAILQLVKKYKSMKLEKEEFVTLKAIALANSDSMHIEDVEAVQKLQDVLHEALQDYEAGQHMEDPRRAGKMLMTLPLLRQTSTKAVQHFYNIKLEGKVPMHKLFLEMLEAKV
Procedure, shortened: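 Induction of reporter transcripts through a chimeric NR-Gal4 protein is quantified in transfected human HepG2 liver cells after 24 h chemical exposure, using RT-PCR with capillary electrophoresis detection and DMSO as baseline.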

[8] = target: Nuclear receptor subfamily 1 group I member 3 (Homo sapiens) (UniProt Q14994); experiment: ATG_CAR_TRANS: Attagene TRANS-FACTORIAL HepG2 Assay for human Constitutive Androstane Receptor (CAR) (AID 2282969; active means hit-call score of the fitted dose curve at least 0.9, where 1 is the maximum;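 further: activators raise reporter mRNA above DMSO so AC50 marks induction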); details: HepG2 Attagene TRANS-FACTORIAL CAR reporter
Nuclear receptor subfamily 1 group I member 3 (Homo sapiens), sequence (Q14994 whole entry, looked up, the tested form may be a part): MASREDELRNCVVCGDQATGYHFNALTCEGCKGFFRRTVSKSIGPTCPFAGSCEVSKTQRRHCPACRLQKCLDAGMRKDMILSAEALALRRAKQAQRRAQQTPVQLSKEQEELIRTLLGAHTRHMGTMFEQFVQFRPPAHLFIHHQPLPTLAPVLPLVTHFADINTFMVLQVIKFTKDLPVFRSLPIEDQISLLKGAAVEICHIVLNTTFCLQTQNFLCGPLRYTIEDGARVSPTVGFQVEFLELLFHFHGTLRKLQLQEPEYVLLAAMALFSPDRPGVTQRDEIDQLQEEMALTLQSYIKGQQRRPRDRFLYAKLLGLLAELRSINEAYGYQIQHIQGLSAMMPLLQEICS
Procedure, shortened: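 Signal is reporter mRNA induction relative to DMSO, measured 24 h after dosing by RT-PCR with fluorescent primer extension and capillary electrophoresis. Human HepG2 liver cells carried transiently transfected chimeric NR-Gal4/GAL4-UAS reporter constructs.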

[9] = target: Steroid hormone receptor ERR1 (Homo sapiens) (UniProt P11474); experiment: ATG_ERRa_TRANS: Attagene TRANS-FACTORIAL HepG2 Assay for human Estrogen-Related Receptor alpha (ERRa) (AID 2282971; active means hit-call score of the fitted dose curve at least 0.9, where 1 is the maximum); details: HepG2 Attagene TRANS reporter, ERRa transactivation
Steroid hormone receptor ERR1 (Homo sapiens), sequence (P11474 whole entry, looked up, the tested form may be a part): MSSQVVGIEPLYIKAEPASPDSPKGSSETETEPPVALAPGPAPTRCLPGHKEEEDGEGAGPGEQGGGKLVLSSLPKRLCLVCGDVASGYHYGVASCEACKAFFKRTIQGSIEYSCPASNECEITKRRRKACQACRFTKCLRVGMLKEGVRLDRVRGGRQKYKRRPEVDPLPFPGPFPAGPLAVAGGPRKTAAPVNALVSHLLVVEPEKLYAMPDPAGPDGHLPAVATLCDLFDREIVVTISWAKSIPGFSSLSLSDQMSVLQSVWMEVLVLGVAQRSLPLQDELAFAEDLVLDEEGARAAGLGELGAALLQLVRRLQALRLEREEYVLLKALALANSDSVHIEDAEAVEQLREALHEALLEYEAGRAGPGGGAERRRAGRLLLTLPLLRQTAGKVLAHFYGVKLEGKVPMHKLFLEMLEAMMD
Procedure, shortened: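 HepG2 cells transiently transfected with multiplexed GAL4-UAS reporter units reading chimeric ERRa-Gal4 activity; 24 h compound exposure. Reporter mRNA measured by RT-PCR, 6-FAM labelling, HpaI digest and capillary electrophoresis; gain of signal fitted versus DMSO baseline.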

[10] = ATG_VDRE_CIS: Attagene CIS-FACTORIAL HepG2 Assay for human Vitamin D Receptor Element (VDRE) (AID 2282968); details: HepG2 VDRE cis-reporter transcription, actives raise or lower the signal
Procedure, shortened: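 Readout is VDRE-driven reporter mRNA reflecting endogenous factor activity in human HepG2 cells, sampled 24 h post-dose. Quantification used labelled RT-PCR products separated by capillary electrophoresis; bidirectional analysis relative to DMSO.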

Measured: AC50

Cc1cnc(NC(=O)C2=C(O)c3ccccc3S(=O)(=O)N2C)s1
inactive: [1] | [2] | [3] | [4] | [5]

CC(C)(C)C1CCCCC1=O (configuration not stated)
inactive: [1] | [2] | [3] | [4] | [6]

O=c1[nH]c(=O)c2[nH]c(=O)[nH]c2[nH]1
inactive: [1] | [2] | [4]

Nc1cccc(C(F)(F)F)c1
inactive: [1] | [2] | [4] | [7]

CCCCCCCC/C=C\CCCCCCCC(=O)O
inactive: [1] | [2] | [3] | [4] | [6]

C=C[Si](OC(C)=O)(OC(C)=O)OC(C)=O
inactive: [1] | [2] | [8] | [4] | [5] | [6]

C=C1[C@H]2CC[C@@H]3[C@H]2C(C)(C)CCC[C@]13C
inactive: [1] | [2] | [8] | [4] | [5]

c1ccc2c(c1)ccc1cc3c(ccc4ccccc43)cc12
inactive: [1] | [2] | [3] | [4] | [5] | [6]

CCCCCCCC[N+](C)(CCCCCCCC)CCCCCCCC
inactive: [1] | [2] | [3] | [4] | [5]

O=C1CC2CC1C1CCCC21 (configuration not stated)
inactive: [1] | [2] | [3] | [4] | [5] | [6]

CC(C)=CCC[C@H](C)CCO
inactive: [1] | [2] | [3] | [4] | [6]

CCCCCCCCCCCCCCCCCC#N
inactive: [1] | [2] | [8] | [3] | [4] | [6]

SCCc1cnccn1
inactive: [2] | [9] | [4] | [6]
active: [1] 100 µM

c1ccc(CCCc2ccncc2)cc1
inactive: [1] | [2] | [3] | [4]

C[C@]12CCC(=O)C=C1CC[C@@H]1[C@@H]2C(=O)C[C@@]2(C)[C@H]1CC[C@]2(O)C(=O)CO
inactive: [1] | [2] | [4] | [6]

O=C1CCCCCCCCCCCCCCCO1
inactive: [1] | [2] | [8] | [4]

O=C(Nc1ccccc1)c1ccccc1O
active: [3] 27.2 µM
inactive: [1] | [2] | [7]

CC(C)(C)c1ccc(-c2ccc(C(C)(C)C)cc2)cc1
inactive: [1] | [2] | [3] | [4]

COC(=O)c1ccccc1OC
inactive: [1] | [2] | [4]

O=C(C=Cc1ccccc1)OCc1ccccc1
inactive: [1] | [2] | [3] | [4]

CCCCCC/C=C/C=O
not listed: [3] | [8] | [10]
inactive: all other assays above

COC(=O)c1ccc2cc(C(=O)OC)ccc2c1
inactive: [1] | [2] | [4] | [7]

CC(=O)OC1C2(C)CCC(C2)C1(C)C (configuration not stated)
inactive: [1] | [2] | [4] | [7]

OC1CCCCCCCCCCC1
inactive: [1] | [2] | [4]

c1ccc2c(c1)ccc1ncccc12
inactive: [1] | [2] | [5] | [6] | [7]

CC(=O)Oc1ccc(C)cc1
inactive: [1] | [2] | [6]

CC(=O)c1ccc[nH]1
inactive: [1] | [2] | [3] | [4] | [5] | [6]

COc1ccc(NC(C)=O)cc1N
inactive: [1] | [2] | [4]

COC(=O)/C=C\C(=O)O
inactive: [1] | [2] | [4]

Cc1oncc1C(=O)Nc1ccc(C(F)(F)F)cc1
inactive: [1] | [2] | [3] | [4] | [6]

O=C(c1ccc(O)cc1)c1ccc(O)cc1O
inactive: [1] | [2] | [8] | [5] | [6]
active: [3] 1.03 µM

CC(C)CCCC(C)CC=O (configuration not stated)
inactive: [1] | [2] | [3] | [4]

CCCCCCC(O)CO (configuration not stated)
inactive: [1] | [2] | [4]

O=Nc1ccc(O)cc1
inactive: [1] | [2] | [4]
active: [3] 48.5 µM

O=C(O)Cc1c(Cl)ccc(Cl)c1Cl
inactive: [1] | [2] | [4] | [5]

NC(=O)OCC(COC(N)=O)c1ccccc1
inactive: [1] | [2] | [3] | [4] | [6]

CCCCC/C=C\C/C=C\CCCCCCCC(=O)OC
inactive: [1] | [2] | [8] | [4]

COC=O
inactive: [1] | [2] | [4] | [7]

COC(=O)C1=C(C)NC(C)=C(C(=O)OCC(C)C)C1c1ccccc1[N+](=O)[O-] (configuration not stated)
inactive: [1] | [2] | [8] | [4] | [6]

CCCCCCCCCCCCCCCC(=O)OCC
inactive: [1] | [2] | [6]

C=C(C)[C@H]1CC=C(C)CC1
inactive: [1] | [8] | [4] | [6]

C=C(C)[C@@H]1CCC2=CCC[C@@H](C)[C@]2(C)C1
active: [3] 9.59 µM
inactive: [1] | [10] | [8] | [4] | [5]

CC(=O)Nc1ccc2c(c1)Cc1cc(NC(C)=O)ccc1-2
inactive: [1] | [10] | [8] | [4]
